Experimental data from the supplement of paper PMC11732987, “Enantioselective OTUD7B fragment discovery through chemoproteomics screening and high-throughput optimisation” (Communications Chemistry, 2025).
Values without a mark were called inactive.

Columns and labels:
Assay in all cases: log2 ratio of Biotin-Ahx-Ub-VS probe labelling (fragment/DMSO); higher = less target engagement (more negative = stronger competition), active = hit call of the paper (q ≤ 0.05, log2 ratio ≤ -1)
Conditions in all cases: compound concentration: 200 uM; treatment time: 3 h
USP19 = target: T1, USP19 (UniProt O94966)
T1 sequence (whole entry): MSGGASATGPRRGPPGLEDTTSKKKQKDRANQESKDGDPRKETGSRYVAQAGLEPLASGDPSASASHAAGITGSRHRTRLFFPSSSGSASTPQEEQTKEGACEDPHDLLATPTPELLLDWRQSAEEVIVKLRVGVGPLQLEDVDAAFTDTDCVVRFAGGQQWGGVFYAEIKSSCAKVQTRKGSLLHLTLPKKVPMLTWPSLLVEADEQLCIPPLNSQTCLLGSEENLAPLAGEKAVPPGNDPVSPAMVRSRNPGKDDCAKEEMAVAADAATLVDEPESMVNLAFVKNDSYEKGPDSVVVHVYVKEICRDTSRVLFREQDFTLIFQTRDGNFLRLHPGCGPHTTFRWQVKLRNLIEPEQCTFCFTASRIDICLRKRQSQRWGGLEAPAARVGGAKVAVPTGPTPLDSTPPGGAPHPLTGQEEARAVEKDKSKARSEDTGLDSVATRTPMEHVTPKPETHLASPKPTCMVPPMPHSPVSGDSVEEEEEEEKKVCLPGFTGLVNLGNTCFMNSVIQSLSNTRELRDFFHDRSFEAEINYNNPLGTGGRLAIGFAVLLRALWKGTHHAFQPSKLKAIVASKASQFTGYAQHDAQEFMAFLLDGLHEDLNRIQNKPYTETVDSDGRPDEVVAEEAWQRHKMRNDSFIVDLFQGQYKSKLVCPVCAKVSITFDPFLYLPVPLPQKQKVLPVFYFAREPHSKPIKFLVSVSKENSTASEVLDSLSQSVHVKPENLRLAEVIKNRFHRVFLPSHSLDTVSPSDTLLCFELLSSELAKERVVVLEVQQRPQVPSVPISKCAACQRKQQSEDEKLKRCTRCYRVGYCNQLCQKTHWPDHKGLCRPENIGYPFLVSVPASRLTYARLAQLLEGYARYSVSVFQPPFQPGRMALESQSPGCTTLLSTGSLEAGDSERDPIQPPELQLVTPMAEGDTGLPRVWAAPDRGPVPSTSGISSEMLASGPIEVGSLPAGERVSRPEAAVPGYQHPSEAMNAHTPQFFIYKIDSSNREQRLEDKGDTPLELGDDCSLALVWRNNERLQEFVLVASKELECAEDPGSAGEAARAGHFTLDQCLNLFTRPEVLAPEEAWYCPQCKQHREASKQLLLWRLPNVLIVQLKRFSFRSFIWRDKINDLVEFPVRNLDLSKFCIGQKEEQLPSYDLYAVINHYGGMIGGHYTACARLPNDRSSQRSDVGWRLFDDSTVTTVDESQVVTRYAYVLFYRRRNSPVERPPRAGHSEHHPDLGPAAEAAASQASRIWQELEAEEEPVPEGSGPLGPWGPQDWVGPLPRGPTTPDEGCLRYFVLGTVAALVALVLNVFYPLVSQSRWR
Outline: (§1)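 Labelling with Biotin-Ahx-Ub-VS (0.5 µM final, 1 h) followed a 3 h triplicate treatment of HEK293T lysate (495 µg per sample, Tris/CHAPS/IGEPAL buffer with protease inhibitors) with fragment at 200 µM or vehicle. Labelled DUBs were NeutrAvidin-enriched, digested with LysC and trypsin, and run by diaPASEF LC-MS/MS. The values, average log2 fragment/vehicle ratios by unpaired t-test, come from global-median-normalised Spectronaut label-free quantities. Proteins with ≥2 unique peptides were used.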

USP22 = target: T2, USP22 (UniProt Q9UPT9)
T2 sequence (whole entry): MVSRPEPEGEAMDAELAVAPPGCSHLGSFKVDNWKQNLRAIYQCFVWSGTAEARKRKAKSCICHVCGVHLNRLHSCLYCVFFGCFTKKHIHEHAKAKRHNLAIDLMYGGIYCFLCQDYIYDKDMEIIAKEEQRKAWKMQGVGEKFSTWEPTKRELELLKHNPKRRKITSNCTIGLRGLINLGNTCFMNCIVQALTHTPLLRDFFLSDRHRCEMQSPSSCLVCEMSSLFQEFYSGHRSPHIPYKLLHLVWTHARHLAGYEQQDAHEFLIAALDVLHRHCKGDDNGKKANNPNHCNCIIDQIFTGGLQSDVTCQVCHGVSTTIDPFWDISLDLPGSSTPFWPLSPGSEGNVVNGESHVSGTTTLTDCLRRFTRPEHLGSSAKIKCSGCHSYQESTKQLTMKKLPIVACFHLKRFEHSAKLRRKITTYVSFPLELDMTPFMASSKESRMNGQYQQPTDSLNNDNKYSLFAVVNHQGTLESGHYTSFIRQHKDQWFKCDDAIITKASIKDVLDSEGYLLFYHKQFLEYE
Outline: as §1

USP24 = USP24 (UniProt Q9UPU5)
Outline: as §1

USP25 = target: T3, USP25 (UniProt Q9UHP3)
T3 sequence (whole entry): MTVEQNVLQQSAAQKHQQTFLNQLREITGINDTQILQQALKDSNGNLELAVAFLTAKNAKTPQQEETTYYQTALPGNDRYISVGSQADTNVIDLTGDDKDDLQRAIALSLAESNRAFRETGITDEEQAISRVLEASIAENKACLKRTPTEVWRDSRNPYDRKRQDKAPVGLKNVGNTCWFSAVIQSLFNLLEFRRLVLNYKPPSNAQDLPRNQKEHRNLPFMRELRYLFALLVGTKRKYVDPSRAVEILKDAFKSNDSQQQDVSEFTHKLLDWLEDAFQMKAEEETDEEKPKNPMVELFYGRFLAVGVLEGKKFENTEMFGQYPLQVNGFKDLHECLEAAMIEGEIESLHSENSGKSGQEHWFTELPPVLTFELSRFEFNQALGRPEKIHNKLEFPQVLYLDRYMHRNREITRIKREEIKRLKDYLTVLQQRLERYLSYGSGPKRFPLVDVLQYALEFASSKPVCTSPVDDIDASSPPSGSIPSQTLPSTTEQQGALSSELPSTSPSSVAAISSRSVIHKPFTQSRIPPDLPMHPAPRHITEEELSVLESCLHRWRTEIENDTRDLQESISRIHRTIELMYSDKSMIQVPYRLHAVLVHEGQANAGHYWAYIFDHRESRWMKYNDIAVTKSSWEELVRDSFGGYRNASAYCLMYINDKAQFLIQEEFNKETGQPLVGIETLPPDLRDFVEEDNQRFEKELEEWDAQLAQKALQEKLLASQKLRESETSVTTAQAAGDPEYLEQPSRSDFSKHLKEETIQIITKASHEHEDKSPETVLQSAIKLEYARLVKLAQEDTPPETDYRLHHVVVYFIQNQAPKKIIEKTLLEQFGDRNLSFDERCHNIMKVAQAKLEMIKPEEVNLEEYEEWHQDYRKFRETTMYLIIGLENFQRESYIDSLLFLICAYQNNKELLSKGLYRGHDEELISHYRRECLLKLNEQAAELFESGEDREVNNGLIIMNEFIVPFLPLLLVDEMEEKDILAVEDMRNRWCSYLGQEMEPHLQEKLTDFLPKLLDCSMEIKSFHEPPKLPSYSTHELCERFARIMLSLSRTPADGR
Outline: as §1

USP28 = target: T4, USP28 (UniProt Q96RU2)
T4 sequence (whole entry): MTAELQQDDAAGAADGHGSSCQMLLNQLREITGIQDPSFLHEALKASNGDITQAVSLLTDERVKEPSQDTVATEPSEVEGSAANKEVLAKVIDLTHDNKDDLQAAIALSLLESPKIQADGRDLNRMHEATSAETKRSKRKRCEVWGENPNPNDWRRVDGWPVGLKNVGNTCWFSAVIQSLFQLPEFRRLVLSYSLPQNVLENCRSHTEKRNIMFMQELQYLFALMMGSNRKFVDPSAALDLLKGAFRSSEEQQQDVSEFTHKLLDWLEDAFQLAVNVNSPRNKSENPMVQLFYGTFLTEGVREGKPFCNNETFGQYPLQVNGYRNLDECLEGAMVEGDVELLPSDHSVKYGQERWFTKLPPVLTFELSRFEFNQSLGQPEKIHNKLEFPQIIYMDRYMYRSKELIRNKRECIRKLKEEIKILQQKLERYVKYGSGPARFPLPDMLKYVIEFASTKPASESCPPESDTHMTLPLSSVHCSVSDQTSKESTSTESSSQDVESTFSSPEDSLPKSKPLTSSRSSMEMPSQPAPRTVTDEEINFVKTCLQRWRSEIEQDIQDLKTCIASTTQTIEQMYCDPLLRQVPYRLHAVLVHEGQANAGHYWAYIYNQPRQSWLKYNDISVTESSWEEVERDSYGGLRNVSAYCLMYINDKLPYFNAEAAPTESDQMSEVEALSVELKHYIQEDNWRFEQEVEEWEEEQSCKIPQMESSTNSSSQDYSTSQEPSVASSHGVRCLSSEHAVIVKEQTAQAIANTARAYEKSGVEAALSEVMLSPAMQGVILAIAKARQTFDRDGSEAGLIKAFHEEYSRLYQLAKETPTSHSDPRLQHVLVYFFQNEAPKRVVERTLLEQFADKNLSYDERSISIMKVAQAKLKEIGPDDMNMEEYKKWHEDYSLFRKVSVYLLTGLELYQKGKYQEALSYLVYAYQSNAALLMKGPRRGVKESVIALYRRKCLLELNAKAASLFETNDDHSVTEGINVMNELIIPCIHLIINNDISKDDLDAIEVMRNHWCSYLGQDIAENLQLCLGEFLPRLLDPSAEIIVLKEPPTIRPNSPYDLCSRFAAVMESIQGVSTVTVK
Outline: as §1

Sequence of USP24 (Q9UPU5 whole entry): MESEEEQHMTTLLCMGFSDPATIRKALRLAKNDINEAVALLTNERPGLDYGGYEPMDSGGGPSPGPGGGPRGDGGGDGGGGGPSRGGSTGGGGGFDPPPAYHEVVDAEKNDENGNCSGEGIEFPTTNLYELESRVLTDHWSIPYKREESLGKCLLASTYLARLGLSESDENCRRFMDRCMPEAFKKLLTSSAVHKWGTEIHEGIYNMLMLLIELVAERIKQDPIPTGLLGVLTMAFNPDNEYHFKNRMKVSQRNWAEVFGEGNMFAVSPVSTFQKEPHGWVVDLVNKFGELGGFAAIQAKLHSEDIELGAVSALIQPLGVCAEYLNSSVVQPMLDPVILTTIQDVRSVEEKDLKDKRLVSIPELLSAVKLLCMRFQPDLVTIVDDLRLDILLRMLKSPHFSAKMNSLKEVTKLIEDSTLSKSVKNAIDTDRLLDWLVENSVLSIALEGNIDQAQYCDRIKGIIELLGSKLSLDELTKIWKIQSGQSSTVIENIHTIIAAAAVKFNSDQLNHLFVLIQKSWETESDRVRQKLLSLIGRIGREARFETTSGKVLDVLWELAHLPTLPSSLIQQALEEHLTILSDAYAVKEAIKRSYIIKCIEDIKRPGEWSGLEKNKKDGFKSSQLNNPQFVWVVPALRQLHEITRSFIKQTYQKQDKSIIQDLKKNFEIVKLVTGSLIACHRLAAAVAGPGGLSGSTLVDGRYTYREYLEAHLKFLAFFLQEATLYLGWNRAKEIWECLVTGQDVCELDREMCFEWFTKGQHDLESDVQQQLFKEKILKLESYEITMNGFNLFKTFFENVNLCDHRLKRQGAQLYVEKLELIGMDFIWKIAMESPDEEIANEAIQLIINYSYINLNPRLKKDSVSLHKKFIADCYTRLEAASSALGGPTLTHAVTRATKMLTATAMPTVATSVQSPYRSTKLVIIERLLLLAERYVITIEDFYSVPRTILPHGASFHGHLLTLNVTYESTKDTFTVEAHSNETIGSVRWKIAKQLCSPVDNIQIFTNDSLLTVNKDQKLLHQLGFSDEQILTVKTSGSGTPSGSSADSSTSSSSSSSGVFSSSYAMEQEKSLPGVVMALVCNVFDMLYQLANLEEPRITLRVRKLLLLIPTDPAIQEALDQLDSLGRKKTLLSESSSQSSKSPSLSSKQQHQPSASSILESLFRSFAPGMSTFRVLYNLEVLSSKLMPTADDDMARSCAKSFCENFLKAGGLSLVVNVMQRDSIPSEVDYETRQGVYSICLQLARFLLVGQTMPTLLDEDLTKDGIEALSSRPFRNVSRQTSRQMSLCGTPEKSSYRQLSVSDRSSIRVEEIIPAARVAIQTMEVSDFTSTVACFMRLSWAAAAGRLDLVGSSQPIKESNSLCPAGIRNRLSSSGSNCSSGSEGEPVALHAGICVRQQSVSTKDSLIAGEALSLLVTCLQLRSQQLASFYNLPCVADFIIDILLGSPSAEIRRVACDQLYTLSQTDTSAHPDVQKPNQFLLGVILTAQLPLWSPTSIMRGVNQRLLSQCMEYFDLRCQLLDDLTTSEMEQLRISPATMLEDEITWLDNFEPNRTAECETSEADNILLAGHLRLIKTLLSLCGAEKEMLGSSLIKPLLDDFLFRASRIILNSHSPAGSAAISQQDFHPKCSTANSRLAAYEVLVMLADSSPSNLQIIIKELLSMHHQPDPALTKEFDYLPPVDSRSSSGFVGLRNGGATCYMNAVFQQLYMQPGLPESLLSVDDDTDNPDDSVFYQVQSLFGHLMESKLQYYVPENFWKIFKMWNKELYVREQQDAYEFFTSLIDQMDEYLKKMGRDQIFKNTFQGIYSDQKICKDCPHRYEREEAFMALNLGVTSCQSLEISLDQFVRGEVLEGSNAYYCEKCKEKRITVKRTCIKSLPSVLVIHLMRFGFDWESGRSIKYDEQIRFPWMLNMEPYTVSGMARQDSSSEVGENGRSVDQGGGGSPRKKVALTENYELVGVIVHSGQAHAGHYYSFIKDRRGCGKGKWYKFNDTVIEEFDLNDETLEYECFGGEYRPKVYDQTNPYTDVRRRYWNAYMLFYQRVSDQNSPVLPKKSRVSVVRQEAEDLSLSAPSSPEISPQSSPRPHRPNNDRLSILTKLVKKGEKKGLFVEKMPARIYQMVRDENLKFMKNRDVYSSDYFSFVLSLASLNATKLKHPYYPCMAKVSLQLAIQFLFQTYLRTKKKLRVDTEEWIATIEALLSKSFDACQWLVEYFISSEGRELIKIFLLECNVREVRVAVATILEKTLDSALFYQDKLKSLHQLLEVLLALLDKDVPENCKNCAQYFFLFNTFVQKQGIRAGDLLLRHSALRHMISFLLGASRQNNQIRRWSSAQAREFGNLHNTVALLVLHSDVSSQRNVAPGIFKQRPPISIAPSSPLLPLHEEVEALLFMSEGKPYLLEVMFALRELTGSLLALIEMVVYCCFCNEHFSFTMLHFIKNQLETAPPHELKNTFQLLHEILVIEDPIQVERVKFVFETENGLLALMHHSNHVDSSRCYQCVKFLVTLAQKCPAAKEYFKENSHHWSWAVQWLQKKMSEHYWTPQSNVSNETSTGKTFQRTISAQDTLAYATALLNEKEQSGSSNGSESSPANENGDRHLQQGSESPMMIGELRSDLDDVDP

## O=C(CCl)N1CCc2sccc2C1
USP19
  log2 ratio of Biotin-Ahx-Ub-VS probe labelling: -1.19 (active)
USP22
  log2 ratio of Biotin-Ahx-Ub-VS probe labelling: -0.23
USP24
  log2 ratio of Biotin-Ahx-Ub-VS probe labelling: -1.31 (active)
USP25
  log2 ratio of Biotin-Ahx-Ub-VS probe labelling: -1.13 (active)
USP28
  log2 ratio of Biotin-Ahx-Ub-VS probe labelling: -0.791
